PubChem BioAssay AID778 (Sanford-Burnham Center for Chemical Genomics, 2007)
Hit rate of the full screen: of about 96,000 compounds, about 20,000 (21%) were called active. Not all results are given here. Values without a mark were called inactive.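 The calls were made as follows: active = CYP2C19 inhibition above a set limit at 5 µM in the primary screen (cut at about 50% in these data); inactive = the rest.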

What follows are compounds tested against Cytochrome P450 2C19 (Homo sapiens) (UniProt P33261) (assay: blockers of cytochrome P450 2C19 activity – biochemical, luminescence, ADME assay, primary screen (AID 778;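 also: plate controls were negative control wells for no effect and 2.5 mM tranylcypromine positive control for full effect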)). Conditions: CYP2C19 Supersomes, luciferin-H EGE luminescence, 30 min; at 5 µM; hits give high values.
Chain of Cytochrome P450 2C19 (Homo sapiens) (P33261 whole entry, looked up): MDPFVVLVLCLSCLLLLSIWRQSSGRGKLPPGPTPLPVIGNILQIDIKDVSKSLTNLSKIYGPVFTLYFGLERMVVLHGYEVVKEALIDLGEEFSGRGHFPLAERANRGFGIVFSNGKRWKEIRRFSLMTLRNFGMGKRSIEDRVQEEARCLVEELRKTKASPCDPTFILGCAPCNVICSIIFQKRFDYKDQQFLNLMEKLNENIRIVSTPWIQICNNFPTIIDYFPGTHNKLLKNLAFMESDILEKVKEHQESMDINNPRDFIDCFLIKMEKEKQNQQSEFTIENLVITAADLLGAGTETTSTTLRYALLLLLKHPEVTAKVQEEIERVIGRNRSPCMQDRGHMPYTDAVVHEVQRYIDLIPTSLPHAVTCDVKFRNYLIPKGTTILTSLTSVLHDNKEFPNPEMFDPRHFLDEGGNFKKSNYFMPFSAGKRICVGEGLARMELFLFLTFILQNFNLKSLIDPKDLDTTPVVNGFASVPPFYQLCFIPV

| Structure (SMILES) | inhibition |
| --- | --- |
| Fc1ccc(N2CCN(Cc3ccc4c(c3)OCO4)CC2)cc1 | 22.5% |
| O=C(c1cc2nc(-c3ccccc3)cc(-c3ccccc3)n2n1)N1CCC2(CC1)OCCO2 | 94% (active) |
| CN1CCC(N(C)Cc2cccnc2)CC1 | -0.7% |
| CNC(=O)N(C)c1nnc(C(C)(C)C)s1 | -8.5% |
| CCOC(=O)C(O)(c1ccc(NC(=O)c2ccco2)c(OC)c1)C(F)(F)F (stereo not given) | 25.1% |
| CC(=NC1CCN(Cc2ccccc2)CC1)c1c(O)n(C)c(=O)n(C)c1=O | 8.1% |
| CC(=O)Nc1ccccc1C(=O)OCC(=O)c1cccc2ccccc12 | 51.1% (active) |
| CCC(=NCCc1ccccc1)c1c(O)n(C2CCCCC2)c(=O)[nH]c1=O | 11.8% |
| CC(=NCc1ccc2c(c1)OCO2)c1c(O)[nH]c(=O)[nH]c1=O | -13.9% |
| CN1CCN(C(=O)COc2ccc(C(C)(C)C)cc2Br)CC1 | 66.5% (active) |
| NC(=O)Nc1cccc(C(F)(F)F)c1 | 26.2% |
| CCc1nc2ccccc2c(=O)n1-c1cccc(OC)c1 | 33.5% |
| CSC1=NP(=S)(SC)N(C)c2nc3n(c21)CCC3 (stereo not given) | 8.2% |
| CC(=O)N(C1=NCCCS1)c1ccccc1F | 7.3% |
| CCCC(C)n1[nH]c(=O)c2c1NC(=O)CSC2c1ccc(OC)c(OC)c1 (stereo not given) | 7.2% |
| Cc1cccc(-n2c(C)nc3cc(C(=O)N4CCC5(CC4)OCCO5)ccc32)c1 | 6.6% |
| O=c1c2ccccc2nc(-c2ccc(Cl)cc2Cl)n1-c1ccncc1 | 76.4% (active) |
| CCOC(=O)C1=C(C)OC(N)=C(C(=O)OC)C12C(=O)Nc1ccc(Br)cc12 (stereo not given) | 62.4% (active) |
| O=C(c1cc(S(=O)(=O)N2CCOCC2)ccc1F)N1CCC2(CC1)OCCO2 | -8% |
| O=C(CCN1CCCCC1)NCC(=O)Nc1ccc(Br)cc1C(=O)c1ccccc1 | -17.3% |
| Cc1ccc(C)c(NC2=NCCCS2)c1 | 7.4% |
| C/C(CCc1c[nH]c2ccccc12)=N\O | 12% |
| CN(C)C(=O)NC(O)C(Cl)(Cl)Cl (stereo not given) | 23.9% |

| Structure (SMILES) | inhibition |
| --- | --- |
| c1ccc2sc(C3CCCNC3)nc2c1 (stereo not given) | -18.4% |
| CC(=O)c1ccc(OC(NC(=O)Cc2ccccc2)C(Cl)(Cl)Cl)cc1 (stereo not given) | 83.1% (active) |
| Cc1nc2ccccn2c1P(=S)(N1CCCCC1)N1CCCCC1 | 17.2% |
| Cc1nc2nc(C)c(CCC(=O)N3CCC4(CC3)OCCO4)c(C)n2n1 | 0% |
| CCCCCCN=C(CC)c1c(O)n(CCCC)c(=O)[nH]c1=O | 73.6% (active) |
| CCCCCn1c(=O)c(C(=O)NCc2ccccn2)c(O)c2ccccc21 | 26% |
| COc1ccc(CN2CCN(c3ccccc3F)CC2)c(OC)c1 | 86.7% (active) |
| CCN(CC)P(=O)(Oc1cccc(C)c1)N(CC)CC | 78.8% (active) |
| CC1(C)C(c2ccccc2)=NC(c2cccnc2)=[N+]1[O-] | 16.4% |
| O=C1NC(=O)C(C/C=C/c2ccccc2)C(=O)N1 | 5% |
| CC[N+](CC)(CC)CCCCCCCCCC[N+](CC)(CC)CC | 14.9% |
| Cc1cc(N2C(=O)C3CCCN3C2c2ccc(Cl)c(Cl)c2)no1 (stereo not given) | 11.9% |
| O=C(CN1CCCCC1)Nc1ccc(Br)cc1C(=O)c1ccccc1Cl | 10.3% |
| CN1CCN(Cc2ccc(OC(F)(F)F)cc2)CC1 | 20.2% |
| CC(=O)c1c(O)n(C2CCCCCC2)c(=O)[nH]c1=O | 27% |
| CCN(CC)C(=O)c1ccc(NC(=O)c2cc(-n3cnnc3)ccc2Cl)cc1 | 11.1% |
| COc1ccc(S(=O)(=O)NCc2ccc(C(=O)N3CCC4(CC3)OCCO4)cc2)cc1 | -0.4% |
| CN1CCN(Cc2ccccc2C(F)(F)F)CC1 | 7.9% |
| Cc1ccc2c(c1)C1CN(C)CCC1N2C(=O)Cn1nnc(-c2ccccc2F)n1 (stereo not given) | 8.3% |
| Cc1ccc(Cn2nnnc2CN2CCC(n3nnc4ccccc43)CC2)cc1 | 87.4% (active) |
| COc1ccc(CCn2c(O)c(C=NCCCn3ccnc3)c(=O)[nH]c2=O)cc1OC | 16.7% |
| COc1ccc(C(=O)C2CN(C)CC2C(=O)c2ccc(OC)cc2)cc1 (stereo not given) | 8.9% |
| COc1ccc(CCn2c(O)c(C=NC3CC3)c(=O)[nH]c2=O)cc1OC | 94.9% (active) |

| Structure (SMILES) | inhibition |
| --- | --- |
| CC(=C1C(=O)c2ccccc2C1=O)N1CCN(CCN=Cc2c(O)n(C)c(=O)n(C)c2=O)CC1 | 24.7% |
| CCOC(=O)c1c(C)c(C(=O)N2CCC3(CC2)OCCO3)c(C)n1CC | 49.7% |
| CCC(=NCc1ccco1)c1c(O)n(Cc2ccccc2)c(=O)[nH]c1=O | 49.6% |
| CC(C)(C)c1ccc(CN2C(=O)CN=C(c3ccccc3)c3ccccc32)cc1 | 16.5% |
| O=C(O)C1CSC(c2cccnc2)N1 (stereo not given) | -10.8% |
| COc1ccccc1N=C1SCCCN1C | -31.2% |
| CC1=C(C(=O)Nc2ccccc2)SCCO1 | -3.1% |
| CCC(=O)CC(c1ccc([N+](=O)[O-])cc1)c1c(O)c2ccccc2oc1=O (stereo not given) | 1.3% |
| CCOc1ccc(C2SCC(=O)Nc3c2c(C)nn3C2CCOC(C)(C)C2)cc1 (stereo not given) | 7% |
| CC(=NCC1CCCO1)c1c(O)n(-c2ccccc2)c(=O)[nH]c1=O (stereo not given) | 22.9% |
| COc1ccccc1-n1c(O)c(C=NC2CC2)c(=O)[nH]c1=O | 42.1% |
| O=C(COc1ccc2ccccc2c1)N1CCN(Cc2ccncc2)CC1 | 90.1% (active) |
| CC(C)c1ccc(OCC(=O)N2CCN(C)CC2)c(Br)c1 | 76% (active) |
| O=C(C1CC(=O)N(C2CCCC2)C1)N1CCC2(CC1)OCCO2 (stereo not given) | 10.5% |
| CCOC(=O)c1c(N)n(Cc2ccccc2)c2nc3ccccc3nc12 | -1% |
| Fc1cccc(F)c1CN1CCN(Cc2c(F)cccc2F)CC1 | 94.4% (active) |
| COc1ccccc1N1CCN(C(CNC(=O)Oc2ccccc2)c2cccnc2)CC1 (stereo not given) | 39.7% |
| COC(=O)C(O)(c1ccc(NC(=O)c2ccco2)c(OC)c1)C(F)(F)F (stereo not given) | 39% |
| CC(=O)N1CN2CN(C(C)=O)CC(C(=O)c3ccc(Br)cc3)(C2)C1 | -5.5% |
| CCOC(=O)C(O)(c1ccc(N)c(OC)c1)C(F)(F)F (stereo not given) | 20.4% |
| COc1ccc(C2NCc3ccc4c(c3-n3cccc32)OCO4)cc1OC (stereo not given) | 77.5% (active) |
| Cc1cc(OCc2cc(C(=O)O)oc2C)c2c3c(c(=O)oc2c1)CCCC3 | -33% |
| C=Cn1ccnc1P(=S)(c1cc(N(CC)CC)ns1)c1nccn1C=C | 18.8% |

| Structure (SMILES) | inhibition |
| --- | --- |
| N[C@@H](Cc1c[nH]c2ccccc12)c1nnc(SCc2c(F)cccc2Cl)o1 | 74.1% (active) |
| CNP1(NC)=Nc2nn(-c3ccccc3)c(N)c2C(c2ccccc2)=N1 | -1.8% |
| Cn1c(O)c(C=NCCCC(=O)O)c(=O)n(C)c1=O | -13.4% |
| COc1cc(Cn2c(N)c(C(=O)NCc3ccco3)c3nc4ccccc4nc32)cc(OC)c1OC | 93.2% (active) |
| CC(=O)NC(=O)NC(C)Cc1ccccc1 (stereo not given) | -11.6% |
| c1ccc(C2NCc3ccccc3-n3cccc32)cc1 (stereo not given) | 33% |
| CCOC(=O)c1c(-c2ccccc2)oc2ccc(OC(=O)N(C)C)cc12 | 60.7% (active) |
| CCOc1ccc(CN(CCCl)CCCl)cc1C(=O)OC | 63.9% (active) |
| c1cncc(CNC2=NCCC2)c1 | -16.9% |
| N#Cc1ccc(Cn2cc(C(=O)c3ccco3)c3ccccc32)cc1 | 9.2% |
| COC(=O)CN1C(=O)C2(C(C(=O)OC)=C(N)Oc3ccccc32)C2=C1CC(C)(C)CC2=O (stereo not given) | 18.2% |
| CCCCCn1c(=O)c(C(=O)Nc2c(C)n(C)n(-c3ccccc3)c2=O)c(O)c2ccccc21 | 1.4% |
| COc1ccccc1CN1CCN(C(=O)Cc2ccccc2)CC1 | 68.1% (active) |
| Cn1c(C(=O)N2CCC(C(=O)N3CCC4(CC3)OCCO4)CC2)cc2sccc21 | 7.5% |
| O=C1/C(=C\c2ccc3c(c2)OCO3)N2CCC1CC2 | 40% |
| COc1ccc(-c2nc(CS(=O)CC(=O)N3CCC4(CC3)OCCO4)c(C)o2)cc1 (stereo not given) | 13.3% |
| CC(C)c1ccc(O)c(CN2CCN(c3ccccc3)CC2)c1 | 19.8% |
| CN1C2C=C(N(C(=O)c3ccc(Cl)cc3)c3ccccc3)CC1CC2 (stereo not given) | 19.9% |
| Cc1ccc(P(=S)(c2ccc(C)o2)N2CCOCC2)o1 | 36.5% |
| CCOP(=S)(OCC)SCOC(=O)NCC(=O)OC | 95.6% (active) |
| CCN(CC)CCOC(=O)c1cc2cc(COC)ccc2o1 | -6.5% |
| COC(=O)C(c1ccccc1)N1CCCCCC1 (stereo not given) | 12.8% |
| O=C(c1cc(-c2ccncc2)nc2ccccc12)N1CCC2(CC1)OCCO2 | 35.1% |

| Structure (SMILES) | inhibition |
| --- | --- |
| C[N+]12CN3CN(CN(C3)C1)C2 | -6.5% |
| CCCCn1c(O)c(C(CC)=NCc2ccco2)c(=O)[nH]c1=O | 29.9% |
| Cc1cc(C)cc(NC(=S)NC2CC3CCCC(C2)N3Cc2cccs2)c1 (stereo not given) | 22.1% |
| OC(CNC1CCCCC1)c1ccccc1 (stereo not given) | 58.5% (active) |
| CCOC(=O)CC1=C(C(=O)OCC)C2(C(=O)N1)C(C(=O)OC)=C(N)Oc1ccccc12 (stereo not given) | 4.8% |
| CC12CN3CC(C)(CN(C1)C3c1cccs1)C2 (stereo not given) | 7.6% |
| CCc1cccc2c(C#N)cn(CC(=O)N3CCOCC3)c12 | 6.7% |
| Cc1ccc(N(C)C(=O)Oc2cccc3ccc(C)nc23)cc1 | 55.4% (active) |
| CCC/C(=N\O)c1c[nH]c2ccccc12 | 72.6% (active) |
| COC(=O)N(c1ccc(OC)cc1)P1(=S)OCCC(C)O1 (stereo not given) | 21.5% |
| CCN1c2nc3c(C)cccn3c(=O)c2CC2(C(=O)N(C)C(=O)N(C)C2=O)C1C (stereo not given) | -11.5% |
| CCOC(=O)c1c(N)n(CCN2CCOCC2)c2nc3ccccc3nc12 | 13.3% |
| Cc1cccc(N2C(=O)NC(=O)/C(=C\c3cnn(-c4ccccc4)c3)C2=O)c1 | -9.4% |
| Cn1c(O)c(C=Nc2ccc3c(c2)CCC3)c(=O)n(C)c1=O | 31.3% |
| Nc1ccc(C(=O)N/N=C2/CN3CCC2CC3)cc1 | 15.9% |
| O=c1c2ccccc2nc(-c2ccco2)n1-c1ccc(Br)cn1 | -3.5% |
| CCNc1nc2[nH]c(=O)c3c(c2s1)OC(N)=C(C#N)C3c1cccs1 (stereo not given) | -19.6% |
| C=CCN1C(=O)C2(C(C(=O)OCC)=C(N)Oc3c2c(=O)oc2ccccc32)c2ccccc21 (stereo not given) | 88.5% (active) |
| CCN1CCN(C(=O)Cc2coc3cc(C)cc(C)c23)CC1 | 89.1% (active) |
| CCC(=NCCCO)c1c(O)n(-c2ccc(OC)cc2)c(=O)[nH]c1=O | -9.4% |
| O=C(CSC1c2ccccc2-c2ccccc21)N/N=C/c1ccccc1 | 25.3% |
| CCOC(=O)C1CN(C)CCC1=O (stereo not given) | -3.5% |
| CCOC(=O)C1SC2(C(F)(F)C(F)F)CC1(O)c1c(c(OC)c3occc3c1OC)O2 (stereo not given) | 92.1% (active) |
